# Measured values: PubChem BioAssay (NCATS)
# Unmarked numbers belong to inactive results. Inconclusive results are not listed. Activity calls are given as the source filed them. Calls come from the whole dose curve; as a rule, active = well fitted curve in the direction sought with a large enough effect; inconclusive = small, poorly fitted or top-dose-only effect, or another doubt; inactive = no such curve, though single readings can be large; an effect the other way counts as inactive or inconclusive.
# Tested on: not listed separately
# Test: Primary fluorescence-based thiol-reactive (MSTI) qHTS assay for identification of artifact compounds. (AID 1845221); note: nearly all actives have a fitted effect of over 65% in size; note: potency is the fitted concentration of half-maximal effect;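 for activity change, negative = thiol reactive: thiol-reactive compounds lower the probe fluorescence signal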
# Conditions: MSTI thiol-reactivity probe, 1 h; series mostly up to 53.8 µM; activity change, negative = thiol reactive: at the top concentration
# Method in brief: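 Compounds were incubated 1 h at room temperature in the dark with the MSTI probe (4 uM) in PBS pH 7.4, 2% DMSO. Signals were normalized between Acetyl-MSTI and MSTI.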
Compound,"activity change, negative = thiol reactive",Potency
O=C(NCC1CN(c2ccc(N3CCOCC3=O)cc2)C(=O)O1)c1ccc(Cl)s1 (centres undefined),80.4%,
O=C(O)CCn1c2c(c3ccccc31)C[C@H](NS(=O)(=O)c1ccc(F)cc1)CC2,,1.68 µM (active)
O=P(O)(O)C(O)(Cc1cccnc1)P(=O)(O)O,,inactive
CC1(C)[C@H](C(=O)O)N2C(=O)C[C@H]2S1(=O)=O,-9.45%,
CNS(=O)(=O)CCc1ccc2[nH]cc(C3CCN(C)CC3)c2c1,-11.3%,
CNC(=O)c1cc(Oc2ccc(NC(=O)Nc3ccc(Cl)c(C(F)(F)F)c3)cc2)ccn1,265%,
COc1cc2ncnc(Nc3cccc(Cl)c3)c2cc1OC,506%,
NC1(c2ccc(-c3nc4ccn5c(=O)[nH]nc5c4cc3-c3ccccc3)cc2)CCC1,-21.7%,
CC[C@H](C)C(=O)O[C@H]1C[C@@H](C)C=C2C=C[C@H](C)[C@H](CC[C@@H]3C[C@@H](O)CC(=O)O3)[C@H]21,6.51% [at 25.6 µM],
CC1=NN(c2ccccc2)C(=O)C1,,8.44 µM (active)
Nc1nc(F)nc2c1ncn2[C@@H]1O[C@H](CO)[C@@H](O)[C@@H]1O,-12.4%,
CC(C(=O)O)c1ccc2c(c1)CC(=O)c1ccccc1S2 (centres undefined),-2.3%,
COc1cc2c(Nc3ccc(Br)cc3F)ncnc2cc1OCC1CCN(C)CC1,105%,
Cc1onc(-c2ccccc2Cl)c1C(=O)N[C@@H]1C(=O)N2[C@@H]1SC(C)(C)[C@@H]2C(=O)O,,inactive

# Tested on: Nanoluciferase (engineered Oplophorus gracilirostris luciferase)
# Test: Primary Nanoluciferase (NLuc) qHTS assay for identification of artifact compounds. (AID 1845222);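 note: 0% = DMSO and -100% = no enzyme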
# Conditions: NLuc-conditioned medium, Nano-Glo luminescence, 5 min; series mostly up to 54.1 µM; activity, negative = inhibition: at the top concentration
# Method in brief: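 Luminescence read-out of secreted NLuc in S16 cell conditioned medium (1:55); compounds tested with 15 min RT preincubation, then Nano-Glo substrate 1:100, 5 min. % inhibition vs no-enzyme and DMSO controls, 4-parameter Hill fit.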
Compound,"activity, negative = inhibition",outcome
O=C(NCC1CN(c2ccc(N3CCOCC3=O)cc2)C(=O)O1)c1ccc(Cl)s1 (centres undefined),-3.68%,
O=C(O)CCn1c2c(c3ccccc31)C[C@H](NS(=O)(=O)c1ccc(F)cc1)CC2,-6.97%,
O=P(O)(O)C(O)(Cc1cccnc1)P(=O)(O)O,,inactive
CC1(C)[C@H](C(=O)O)N2C(=O)C[C@H]2S1(=O)=O,3.05%,
CNS(=O)(=O)CCc1ccc2[nH]cc(C3CCN(C)CC3)c2c1,4.44%,
CNC(=O)c1cc(Oc2ccc(NC(=O)Nc3ccc(Cl)c(C(F)(F)F)c3)cc2)ccn1,-1.3%,
COc1cc2ncnc(Nc3cccc(Cl)c3)c2cc1OC,-8.85%,
NC1(c2ccc(-c3nc4ccn5c(=O)[nH]nc5c4cc3-c3ccccc3)cc2)CCC1,-13.3%,
CC[C@H](C)C(=O)O[C@H]1C[C@@H](C)C=C2C=C[C@H](C)[C@H](CC[C@@H]3C[C@@H](O)CC(=O)O3)[C@H]21,-0.399% [at 25.7 µM],
Cc1nnc(C(=O)NC(C)(C)c2nc(C(=O)NCc3ccc(F)cc3)c(O)c(=O)n2C)o1,-0.881%,
CC1=NN(c2ccccc2)C(=O)C1,-11.9%,
Nc1nc(F)nc2c1ncn2[C@@H]1O[C@H](CO)[C@@H](O)[C@@H]1O,0%,
CC(C(=O)O)c1ccc2c(c1)CC(=O)c1ccccc1S2 (centres undefined),-16%,
COc1cc2c(Nc3ccc(Br)cc3F)ncnc2cc1OCC1CCN(C)CC1,-22.1%,
Cc1onc(-c2ccccc2Cl)c1C(=O)N[C@@H]1C(=O)N2[C@@H]1SC(C)(C)[C@@H]2C(=O)O,,inactive

# Tested on: not listed separately
# Test: Primary redox qHTS assay for identification of artifact compounds. (AID 1845223); note: potency is the fitted concentration of half-maximal effect;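 for redox activity (% of DA3003): 0% = DMSO and 100% = reference compound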
# Conditions: Amplex Red/HRP redox cycling with DTT, fluorescence; series mostly up to 53.8 µM; redox activity (% of DA3003): at the top concentration
# Method in brief: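 Amplex Red (25 uM) and HRP (250 mU/mL) in HBSS, with compounds for 15 min, then 250 uM DTT for 30 min, room temperature, dark. Fluorescence 525/598 nm read; normalized to DMSO and 10 uM DA3003; Hill fit.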
Compound,redox activity (% of DA3003),Potency
O=C(NCC1CN(c2ccc(N3CCOCC3=O)cc2)C(=O)O1)c1ccc(Cl)s1 (centres undefined),-2.94%,
O=P(O)(O)C(O)(Cc1cccnc1)P(=O)(O)O,,inactive
CC1(C)[C@H](C(=O)O)N2C(=O)C[C@H]2S1(=O)=O,-1.81%,
CNS(=O)(=O)CCc1ccc2[nH]cc(C3CCN(C)CC3)c2c1,-9.58%,
CNC(=O)c1cc(Oc2ccc(NC(=O)Nc3ccc(Cl)c(C(F)(F)F)c3)cc2)ccn1,-8.61%,
NC1(c2ccc(-c3nc4ccn5c(=O)[nH]nc5c4cc3-c3ccccc3)cc2)CCC1,13.2%,
CC[C@H](C)C(=O)O[C@H]1C[C@@H](C)C=C2C=C[C@H](C)[C@H](CC[C@@H]3C[C@@H](O)CC(=O)O3)[C@H]21,-11.4% [at 25.6 µM],
Cc1nnc(C(=O)NC(C)(C)c2nc(C(=O)NCc3ccc(F)cc3)c(O)c(=O)n2C)o1,0.983%,
CC1=NN(c2ccccc2)C(=O)C1,,3.36 µM (active)
Nc1nc(F)nc2c1ncn2[C@@H]1O[C@H](CO)[C@@H](O)[C@@H]1O,-4.17%,
CC(C(=O)O)c1ccc2c(c1)CC(=O)c1ccccc1S2 (centres undefined),19.4%,
Cc1onc(-c2ccccc2Cl)c1C(=O)N[C@@H]1C(=O)N2[C@@H]1SC(C)(C)[C@@H]2C(=O)O,19.5%,

# Tested on: not listed separately
# Test: Quantitative High-Throughput drug screen in 47 multiple myeloma cell lines against the NCATS MIPE library collection: FR4_PLB cell viability assay (AID 1918924; note: nearly all actives have a fitted effect of over 35% in size; note: potency is the fitted concentration of half-maximal effect;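 for viability (% of DMSO control): 100% = DMSO-treated cells and 0% = wells with media only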)
# Conditions: FR4_PLB myeloma cells viability, CellTiter-Glo ATP, 48 h; series mostly up to 45.8 µM; viability (% of DMSO control): at the top concentration
# Method in brief: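 Viability readout: CellTiter-Glo luminescence following 5 min room-temperature incubation with reagent. Prior exposure: 48 h, 37C, humidified 5% CO2, 500 cells per well.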
Compound,viability (% of DMSO control) [%],Potency
COc1cnc(NS(=O)(=O)c2ccc(N)cc2)nc1,119,
CCCOc1ccc(C(=O)OCCN(CC)CC)cc1N,126,
NS(=O)(=O)c1cc2c(cc1Cl)NC(C(Cl)Cl)NS2(=O)=O (centres undefined),119,
OC(Cn1cncn1)(Cn1cncn1)c1ccc(F)cc1F,123,
O=P(O)(O)C(O)(Cc1cccnc1)P(=O)(O)O,111,
CC1(C)[C@H](C(=O)O)N2C(=O)C[C@H]2S1(=O)=O,104,
CNS(=O)(=O)CCc1ccc2[nH]cc(C3CCN(C)CC3)c2c1,,16.6 µM (active)
CS(=O)(=O)c1ccc([C@@H](O)[C@@H](CO)NC(=O)C(Cl)Cl)cc1,107,
COc1ccc2cc3[n+](cc2c1OC)CCc1cc2c(cc1-3)OCO2,,14.8 µM (active)
CNC(=O)c1cc(Oc2ccc(NC(=O)Nc3ccc(Cl)c(C(F)(F)F)c3)cc2)ccn1,,20.9 µM (active)
COc1cc2ncnc(Nc3cccc(Cl)c3)c2cc1OC,,26.4 µM (active)
O=C(O)c1cccnc1,99.1,
NC1(c2ccc(-c3nc4ccn5c(=O)[nH]nc5c4cc3-c3ccccc3)cc2)CCC1,106,
NNC(=O)c1ccncc1,101,
CC[C@H](C)C(=O)O[C@H]1C[C@@H](C)C=C2C=C[C@H](C)[C@H](CC[C@@H]3C[C@@H](O)CC(=O)O3)[C@H]21,,11.8 µM (active)
Cc1nnc(C(=O)NC(C)(C)c2nc(C(=O)NCc3ccc(F)cc3)c(O)c(=O)n2C)o1,119,
CC1=NN(c2ccccc2)C(=O)C1,117,
Nc1nc(F)nc2c1ncn2[C@@H]1O[C@H](CO)[C@@H](O)[C@@H]1O,,0.187 µM (active)
CC(C(=O)O)c1ccc2c(c1)CC(=O)c1ccccc1S2 (centres undefined),105,
CC1=C(C(=O)O)N2C(=O)[C@@H](NC(=O)C(N)c3ccccc3)[C@H]2SC1 (some centres undefined),112,
CC(C)(C#N)c1cc(Cn2cncn2)cc(C(C)(C)C#N)c1,120,
Nc1ccc(S(=O)(=O)Nc2ccccn2)cc1,116,
Cc1onc(-c2ccccc2Cl)c1C(=O)N[C@@H]1C(=O)N2[C@@H]1SC(C)(C)[C@@H]2C(=O)O,101,
